PubChem BioAssay (EPA / NIEHS)
The source made the active and inactive calls. The calls were made as follows: active = hit-call score of the fitted dose curve at least 0.9, where 1 is the maximum; inactive = score below 0.9.

Columns and labels:
Conditions in all cases: mRNA level, 48 h; actives raise or lower the signal
[1] = read-out: Apolipoprotein A-V (APOA5) gene, APOA5 (gene 116519); experiment: LTEA_HepaRG_APOA5: Life Technologies and Expression Analysis (LTEA) Assay for Apolipoprotein A-V (APOA5) gene using HepaRG (AID 2283474)
How it was run: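 APOA5 transcript levels were quantified by qRT-PCR, normalized to three housekeeping genes, after 48 h chemical treatment of HepaRG cells (8 points, 100 uM maximum, half-log steps, 0.5% DMSO). Curves fitted in both directions against vehicle.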

[2] = read-out: Apoptosis regulator Bcl-2 (Homo sapiens) (UniProt P10415); experiment: LTEA_HepaRG_BCL2: Life Technologies and Expression Analysis (LTEA) Assay for Bcl-2 gene using HepaRG (AID 2283475);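 also: BCL2 transcript by TaqMan qRT-PCR normalised to ACTB GAPDH and POLR2A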
How it was run: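 Expression change of BCL2 mRNA in HepaRG after 48 h dosing, quantified by TaqMan qRT-PCR against three endogenous controls. Concentration-response used eight points up to 100 uM, vehicle 0.5% DMSO.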

[3] = read-out: Bcl-2 (BID) gene, BID (gene 637); experiment: LTEA_HepaRG_BID: Life Technologies and Expression Analysis (LTEA) Assay for Bcl-2 (BID) gene using HepaRG (AID 2283476)
How it was run: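 Gain or loss of BID expression is fitted relative to 0.5% DMSO vehicle. Human HepaRG liver cells received a 48 h chemical exposure over an eight-point concentration range.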

Caspase-3 (Homo sapiens) = Caspase-3 (Homo sapiens) (UniProt P42574); experiment: LTEA_HepaRG_CASP3: Life Technologies and Expression Analysis (LTEA) Assay for cysteine-aspartic acid protease (CASP3) using HepaRG (AID 2283477)
Chain of Caspase-3 (Homo sapiens) (P42574 whole entry, looked up): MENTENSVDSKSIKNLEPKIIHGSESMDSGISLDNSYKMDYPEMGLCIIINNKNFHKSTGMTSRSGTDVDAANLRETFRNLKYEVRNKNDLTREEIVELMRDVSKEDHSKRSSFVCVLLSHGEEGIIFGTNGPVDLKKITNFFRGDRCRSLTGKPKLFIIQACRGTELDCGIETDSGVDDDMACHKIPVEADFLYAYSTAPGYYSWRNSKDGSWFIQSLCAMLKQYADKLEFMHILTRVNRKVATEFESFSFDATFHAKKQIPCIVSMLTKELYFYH
How it was run: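 Expression of CASP3 was quantified by TaqMan qRT-PCR against three housekeeping genes (ACTB, GAPDH, POLR2A), bidirectionally versus 0.5% DMSO. HepaRG cultures received compounds in duplicate, top 100 uM with half-log steps, for 48 h in serum-free induction medium.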

[4] = read-out: Cytochrome P450 (CYP24A1), CYP24A1 (gene 1591); experiment: LTEA_HepaRG_CYP24A1: Life Technologies and Expression Analysis (LTEA) Assay for Cytochrome P450 (CYP24A1) using HepaRG (AID 2283478)
How it was run: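 mRNA of CYP24A1 quantified by TaqMan qRT-PCR (ACTB/GAPDH/POLR2A normalization) after 48 h chemical exposure of HepaRG cells, top concentration 100 uM, half-log steps, 0.5% DMSO vehicle, duplicates. Curves fitted bidirectionally against DMSO baseline.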

[5] = read-out: cysteine-aspartic acid protease (CASP8), CASP8 (gene 841); experiment: LTEA_HepaRG_CASP8: Life Technologies and Expression Analysis (LTEA) Assay for cysteine-aspartic acid protease (CASP8) using HepaRG (AID 2283480)
How it was run: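 Differentiated human HepaRG cells, plated 48 h then switched to serum-free induction medium, were exposed in duplicate for 48 h to 8 half-log concentrations up to 100 uM in 0.5% DMSO. CASP8 mRNA was quantified by qRT-PCR, normalized to ACTB/GAPDH/POLR2A.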

[6] = read-out: Cytochrome P450 (CYP2B6), CYP2B6 (gene 1555); experiment: LTEA_HepaRG_CYP2B6: Life Technologies and Expression Analysis (LTEA) Assay for Cytochrome P450 (CYP2B6) using HepaRG (AID 2283481)
How it was run: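 CYP2B6 transcript level quantified by qRT-PCR against three housekeeping genes, fitted bidirectionally relative to DMSO. HepaRG cultures received chemicals for 48 h, 8-point half-log series from 100 uM in 0.5% DMSO, duplicate wells, serum-free induction medium.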

[7] = read-out: Cytochrome P450 2C19 (Homo sapiens) (UniProt P33261); experiment: LTEA_HepaRG_CYP2C19: Life Technologies and Expression Analysis (LTEA) Assay for CYP2C19 using HepaRG (AID 2283482)
How it was run: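 CYP2C19 transcript levels by qRT-PCR, normalized to three housekeeping genes, in HepaRG cells after 48 h chemical exposure. Eight-point half-log series topping at 100 uM, 0.5% DMSO vehicle. Increases and decreases both fitted against DMSO.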

CYP2C8 (gene 1558) = experiment: LTEA_HepaRG_CYP2C8: Life Technologies and Expression Analysis (LTEA) Assay for CYP2C8 using HepaRG (AID 2283483)
How it was run: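 Differentiated human HepaRG cells were exposed for 48 h in serum-free induction medium to eight half-log concentrations up to 100 uM in 0.5% DMSO, in duplicate. CYP2C8 mRNA was measured by TaqMan qRT-PCR, normalized to ACTB, GAPDH and POLR2A, and fitted bidirectionally against DMSO.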

CYP2C9 (gene 1559) = experiment: LTEA_HepaRG_CYP2C9: Life Technologies and Expression Analysis (LTEA) Assay for CYP2C9 using HepaRG (AID 2283484)
How it was run: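 Differentiated human HepaRG cells were exposed 48 h in serum-free induction medium to eight half-log concentrations up to 100 uM in 0.5% DMSO. CYP2C9 mRNA was measured by qRT-PCR, normalized to ACTB, GAPDH and POLR2A, and fitted bidirectionally against DMSO.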

CYP2E1 (gene 1571) = experiment: LTEA_HepaRG_CYP2E1: Life Technologies and Expression Analysis (LTEA) Assay for CYP2E1 using HepaRG (AID 2283485)
How it was run: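 Differentiated HepaRG cells were treated in duplicate for 48 h with chemicals in 0.5% DMSO, from 100 uM downward in half-log dilutions. RNA was then analysed by qRT-PCR for CYP2E1 induction or loss.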

CYP4A11 (gene 1579) = experiment: LTEA_HepaRG_CYP4A11: Life Technologies and Expression Analysis (LTEA) Assay for CYP4A11 using HepaRG (AID 2283486)
How it was run: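 Readout is CYP4A11 transcript level by qRT-PCR, normalized to three housekeeping genes and fitted bidirectionally against 0.5% DMSO. Human HepaRG cells were treated 48 h, in duplicate, with an 8-point half-log series topping at 100 uM.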

[8] = read-out: Cytochrome P450 3A4 (Homo sapiens) (UniProt P08684); experiment: LTEA_HepaRG_CYP3A4: Life Technologies and Expression Analysis (LTEA) Assay for CYP3A4 using HepaRG (AID 2283487)
How it was run: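 In a human hepatic line (HepaRG), duplicate wells were treated 48 h with up to 100 uM chemical in half-log dilutions. Endpoint: CYP3A4 mRNA induction or loss relative to 0.5% DMSO vehicle, by qRT-PCR.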

[9] = read-out: DNA damage-inducible transcript 3 (DDIT3), DDIT3 (gene 1649); experiment: LTEA_HepaRG_DDIT3: Life Technologies and Expression Analysis (LTEA) Assay for DNA damage-inducible transcript 3 (DDIT3) using HepaRG (AID 2283488)
How it was run: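 Changes in DDIT3 transcript, in either direction relative to 0.5% DMSO vehicle, were quantified by TaqMan qRT-PCR after 48 h chemical exposure of HepaRG cells at 8 concentrations, maximum 100 uM.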

[10] = read-out: Pro-epidermal growth factor (Homo sapiens) (UniProt P01133); experiment: LTEA_HepaRG_EGF: Life Technologies and Expression Analysis (LTEA) Assay for Epidermal growth factor (EGF) using HepaRG (AID 2283489)
How it was run: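 EGF transcript measured by Fluidigm TaqMan qRT-PCR with three housekeeping genes for normalization, 48 h after dosing HepaRG cultures in duplicate (top 100 uM, half-log steps, 0.5% DMSO vehicle). Gain or loss relative to DMSO fitted.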

[11] = read-out: Ezrin (EZR), EZR (gene 7430); experiment: LTEA_HepaRG_EZR: Life Technologies and Expression Analysis (LTEA) Assay for Ezrin (EZR) using HepaRG (AID 2283491)
How it was run: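 Gain or loss of EZR mRNA is scored relative to 0.5% DMSO in human HepaRG cultures treated 48 h with test chemicals in duplicate, eight half-log concentrations from 100 uM.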

CYP3A5 (gene 1577) = experiment: LTEA_HepaRG_CYP3A5: Life Technologies and Expression Analysis (LTEA) Assay for CYP3A5 using HepaRG (AID 2283493)
How it was run: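 mRNA induction or loss of CYP3A5 assessed in HepaRG after 48 h dosing, 100 uM top concentration, duplicate wells; TaqMan qRT-PCR with ACTB, GAPDH, POLR2A normalization; 0.5% DMSO as negative control.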

[12] = read-out: Cytochrome P450 3A7 (Homo sapiens) (UniProt P24462); experiment: LTEA_HepaRG_CYP3A7: Life Technologies and Expression Analysis (LTEA) Assay for CYP3A7 using HepaRG (AID 2283492)
How it was run: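 CYP3A7 transcript measured by qRT-PCR (ACTB, GAPDH, POLR2A normalization) after 48 h chemical exposure of HepaRG cells in duplicate. Eight half-log concentrations, maximum 100 uM, 0.5% DMSO vehicle; bidirectional curve fitting against DMSO baseline.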

[13] = read-out: Cytochrome P450 (CYP1A2), CYP1A2 (gene 1544); experiment: LTEA_HepaRG_CYP1A2: Life Technologies and Expression Analysis (LTEA) Assay for Cytochrome P450 (CYP1A2) using HepaRG (AID 2283479)
How it was run: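 CYP1A2 transcript measured by TaqMan qRT-PCR against three housekeeping genes after 48-hour chemical exposure of HepaRG cells. Eight-point half-log series topping at 100 uM in 0.5% DMSO, duplicates; gain or loss fitted relative to vehicle.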

[14] = read-out: Early growth response protein 1 (EGR1) transcription factor, EGR1 (gene 1958); experiment: LTEA_HepaRG_EGR1: Life Technologies and Expression Analysis (LTEA) Assay for Early growth response protein 1 (EGR1) transcription factor using HepaRG (AID 2283490)
How it was run: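 Differentiated human HepaRG cells in serum-free induction medium were exposed in duplicate for 48 h to eight concentrations (top 100 uM, half-log steps) in 0.5% DMSO. EGR1 mRNA was quantified by qRT-PCR, normalized to ACTB, GAPDH and POLR2A, and fitted bidirectionally versus DMSO.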

Measured: AC50

Chain of Cytochrome P450 3A4 (Homo sapiens) (P08684 whole entry, looked up): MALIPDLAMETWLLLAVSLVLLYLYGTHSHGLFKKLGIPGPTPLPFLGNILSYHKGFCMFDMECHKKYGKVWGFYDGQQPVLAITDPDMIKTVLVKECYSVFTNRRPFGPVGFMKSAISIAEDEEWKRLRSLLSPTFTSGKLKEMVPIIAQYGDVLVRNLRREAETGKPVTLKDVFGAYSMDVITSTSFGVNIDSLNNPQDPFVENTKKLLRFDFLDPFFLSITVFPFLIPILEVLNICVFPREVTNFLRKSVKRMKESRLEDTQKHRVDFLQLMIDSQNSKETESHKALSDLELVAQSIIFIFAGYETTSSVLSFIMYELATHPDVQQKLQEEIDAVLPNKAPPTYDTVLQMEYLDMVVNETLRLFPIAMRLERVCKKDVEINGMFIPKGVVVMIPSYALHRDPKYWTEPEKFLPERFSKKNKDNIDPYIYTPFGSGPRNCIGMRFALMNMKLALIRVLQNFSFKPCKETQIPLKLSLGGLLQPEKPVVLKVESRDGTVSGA
Chain of Cytochrome P450 2C19 (Homo sapiens) (P33261 whole entry, looked up): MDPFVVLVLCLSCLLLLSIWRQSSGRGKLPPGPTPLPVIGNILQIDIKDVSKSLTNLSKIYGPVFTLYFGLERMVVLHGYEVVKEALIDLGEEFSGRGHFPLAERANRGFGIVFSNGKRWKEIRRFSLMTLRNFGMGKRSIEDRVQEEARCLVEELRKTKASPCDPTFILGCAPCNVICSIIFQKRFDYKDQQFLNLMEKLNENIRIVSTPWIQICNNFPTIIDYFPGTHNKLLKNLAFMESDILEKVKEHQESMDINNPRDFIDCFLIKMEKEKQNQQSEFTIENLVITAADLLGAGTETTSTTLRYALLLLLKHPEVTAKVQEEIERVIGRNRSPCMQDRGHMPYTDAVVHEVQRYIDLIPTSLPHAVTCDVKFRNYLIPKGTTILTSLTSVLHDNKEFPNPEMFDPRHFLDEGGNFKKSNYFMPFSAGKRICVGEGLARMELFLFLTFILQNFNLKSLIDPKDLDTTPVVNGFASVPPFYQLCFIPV
Chain of Apoptosis regulator Bcl-2 (Homo sapiens) (P10415 whole entry, looked up): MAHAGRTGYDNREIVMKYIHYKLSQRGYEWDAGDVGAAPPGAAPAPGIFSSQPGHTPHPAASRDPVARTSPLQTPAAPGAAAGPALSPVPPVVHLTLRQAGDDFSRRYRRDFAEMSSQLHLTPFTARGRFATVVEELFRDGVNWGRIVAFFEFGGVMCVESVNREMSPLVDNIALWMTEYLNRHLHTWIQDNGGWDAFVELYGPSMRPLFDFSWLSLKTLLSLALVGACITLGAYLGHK
Chain of Cytochrome P450 3A7 (Homo sapiens) (P24462 whole entry, looked up): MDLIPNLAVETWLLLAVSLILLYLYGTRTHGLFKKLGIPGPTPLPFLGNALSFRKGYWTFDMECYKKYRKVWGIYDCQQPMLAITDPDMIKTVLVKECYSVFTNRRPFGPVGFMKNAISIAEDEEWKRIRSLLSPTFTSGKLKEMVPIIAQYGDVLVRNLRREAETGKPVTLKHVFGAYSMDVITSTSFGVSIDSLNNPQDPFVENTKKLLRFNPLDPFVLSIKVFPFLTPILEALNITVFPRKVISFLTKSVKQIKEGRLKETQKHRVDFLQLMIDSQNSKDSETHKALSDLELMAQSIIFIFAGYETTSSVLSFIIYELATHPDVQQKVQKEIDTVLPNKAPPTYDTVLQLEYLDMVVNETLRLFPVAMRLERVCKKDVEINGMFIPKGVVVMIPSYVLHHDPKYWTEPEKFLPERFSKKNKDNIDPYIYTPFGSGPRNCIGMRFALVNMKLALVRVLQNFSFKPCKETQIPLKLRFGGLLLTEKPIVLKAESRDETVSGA

CN(C)c1ccccc1
active: [6] 33.4 µM
inactive: [1] | [2] | [3] | Caspase-3 (Homo sapiens) | [4] | [5] | [7] | CYP2C8 (gene 1558) | CYP2C9 (gene 1559) | CYP2E1 (gene 1571) | CYP4A11 (gene 1579) | [8] | [9] | [10] | [11] | CYP3A5 (gene 1577)

COC(=O)Nc1nc2ccccc2[nH]1
inactive: [1] | [2] | [3] | Caspase-3 (Homo sapiens) | [4] | [5] | [7] | CYP2C8 (gene 1558) | CYP2C9 (gene 1559) | CYP2E1 (gene 1571) | CYP4A11 (gene 1579) | [9] | [10] | [11] | CYP3A5 (gene 1577)
active: [6] 3.97 µM

CCN(CC)CCO
inactive: [1] | [2] | [3] | Caspase-3 (Homo sapiens) | [4] | [5] | [6] | [7] | CYP2C8 (gene 1558) | CYP2C9 (gene 1559) | CYP2E1 (gene 1571) | CYP4A11 (gene 1579) | [8] | [9] | [10] | [11] | [12] | CYP3A5 (gene 1577)

CN(C)[C@@H]1C(=O)C(C(N)=O)=C(O)[C@@]2(O)C(=O)C3=C(O)c4c(O)cccc4[C@@](C)(O)[C@H]3C[C@@H]12
inactive: [1] | [2] | [3] | Caspase-3 (Homo sapiens) | [4] | [5] | [6] | [7] | CYP2C8 (gene 1558) | CYP2E1 (gene 1571) | CYP4A11 (gene 1579) | [8] | [9] | [10] | [11] | [12] | CYP3A5 (gene 1577)

Oc1ccccc1Cl
inactive: [1] | [2] | [3] | Caspase-3 (Homo sapiens) | [4] | [5] | [6] | [7] | CYP2C8 (gene 1558) | CYP2C9 (gene 1559) | CYP2E1 (gene 1571) | CYP4A11 (gene 1579) | [8] | [9] | [10] | [11] | CYP3A5 (gene 1577)

Cc1cc(N=Nc2ccccc2C)ccc1N
active: [1] 2.97 µM | [2] 78 µM | [13] 31.4 µM | [6] 5.08 µM | [7] 4.72 µM | CYP2C8 (gene 1558) 5.98 µM | CYP2C9 (gene 1559) 4.8 µM | CYP2E1 (gene 1571) 12.8 µM | CYP4A11 (gene 1579) 4.52 µM | [8] 2.94 µM | CYP3A5 (gene 1577) 3.11 µM
inactive: Caspase-3 (Homo sapiens) | [4] | [5] | [9] | [10] | [11]

CC(C)N(Cc1ccccc1)C(=O)C(C)(C)C
active: [6] 2.31 µM | [7] 11.1 µM | CYP2C8 (gene 1558) 10.4 µM | CYP2E1 (gene 1571) 19.6 µM | [8] 3.44 µM
inactive: [1] | [2] | [3] | Caspase-3 (Homo sapiens) | [4] | [5] | CYP2C9 (gene 1559) | CYP4A11 (gene 1579) | [9] | [14] | [11] | CYP3A5 (gene 1577)
